Experimental data taken from PubChem BioAssay AID1159580 (chemical genetic matrix, 2015).
Several values for one entry are separate records, joined by “and”; a condition that tells them apart may be missing. Equal values may be shown once. The campaign covered roughly 5,500 compounds. About 2,000 (36%) were called active. Inconclusive results (about 18%) are left out. Cut-off read from the data, not from the text of the source: active = normalized growth mostly below about 0.91 (no sharp cut-off); inconclusive = no clear call, values can overlap the other calls; inactive = mostly above about 0.92. The list shows a part of the results.

Assay: chemical genetic growth profiling, strain panel (AID 1159580);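 note: tested at 20 µM; growth read once vehicle control cultures reached saturation at 30 °C; 1 = growth at the plate median or of vehicle wells; lower values mean less growth of the strain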
Conditions: S. cerevisiae deletion strains, growth OD

Measured: normalized growth

C=C1C(=O)O[C@@H]2C[C@@]3(C)CCC[C@H](C)C3=C[C@H]12
active: locus YAL021C, strain ccr4, stronger effect = lower value 0.849 | locus YAL026C, strain drs2, stronger effect = lower value 0.718 | locus YAL030W, strain snc1, stronger effect = lower value 0.882 | locus YBL061C, strain skt5, stronger effect = lower value 0.901 | locus YBR009C, strain hhf1, stronger effect = lower value 0.733 | locus YBR023C, strain chs3, stronger effect = lower value 0.886 | locus YBR171W, strain sec66, stronger effect = lower value 0.837 | locus YBR231C, strain swc5, stronger effect = lower value 0.572 | locus YBR279W, strain paf1, stronger effect = lower value 0.88 | locus YCL011C, strain gbp2, stronger effect = lower value 0.822 | locus YCL016C, strain dcc1, stronger effect = lower value 0.849 | locus YCL061C, strain MRC1, stronger effect = lower value 0.881 | locus YCL069W, strain vba3, stronger effect = lower value 0.876 | locus YCR088W, strain abp1, stronger effect = lower value 0.896 | locus YDL040C, strain nat1, stronger effect = lower value 0.899 | locus YDL074C, strain BRE1, stronger effect = lower value 0.72 | locus YDL101C, strain DUN1, stronger effect = lower value 0.85 | locus YDL134C, strain PPH21, stronger effect = lower value 0.848 | locus YDL192W, strain arf1, stronger effect = lower value 0.758 | locus YDR001C, strain nth1, stronger effect = lower value 0.897 | locus YDR069C, strain doa4, stronger effect = lower value 0.779 | locus YDR137W, strain rgp1, stronger effect = lower value 0.267 | locus YDR159W, strain sac3, stronger effect = lower value 0.71 | locus YDR162C, strain NBP2, stronger effect = lower value 0.699 | locus YDR195W, strain ref2 1.16 [resistant] | locus YDR297W, strain sur2, stronger effect = lower value 0.855 | locus YDR318W, strain mcm21, stronger effect = lower value 0.814 | locus YDR334W, strain swr1, stronger effect = lower value 0.442 | locus YDR335W, strain msn5, stronger effect = lower value 0.875 | locus YDR388W, stronger effect = lower value 0.869 | locus YDR392W, strain spt3, stronger effect = lower value 0.127 | locus YDR502C, strain sam2, stronger effect = lower value 0.833 | locus YEL003W, strain gim4, stronger effect = lower value 0.715 | locus YEL037C, strain rad23, stronger effect = lower value 0.907 | locus YEL061C, strain CIN8 (second series), stronger effect = lower value 0.88 | locus YEL061C, strain CIN8, stronger effect = lower value 0.916 | locus YER015W, strain faa2, stronger effect = lower value 0.855 | locus YER016W, strain bim1, stronger effect = lower value 0.911 | locus YER110C, stronger effect = lower value 0.836 | locus YER155C, strain BEM2 (second series), stronger effect = lower value 0.585 | locus YER155C, strain BEM2, stronger effect = lower value 0.71 | locus YFR010W, strain ubp6, stronger effect = lower value 0.862 | locus YGL086W, strain mad1, stronger effect = lower value 0.89 | locus YGL167C, strain pmr1, stronger effect = lower value 0.848 | locus YGL173C, strain kem1, stronger effect = lower value 0.888 | locus YGL227W, strain vid30, stronger effect = lower value 0.912 | locus YGL240W, strain doc1, stronger effect = lower value 0.599 | locus YGL248W, strain PDE1, stronger effect = lower value 0.799 | locus YGL253W, strain hxk2, stronger effect = lower value 0.742 | locus YGR135W, strain pre9, stronger effect = lower value 0.801 | locus YHR013C, strain ard1, stronger effect = lower value 0.616 | locus YHR027C, strain rpn1, stronger effect = lower value 0.874 | locus YHR129C, strain ARP1, stronger effect = lower value 0.852 | locus YHR142W, strain chs7, stronger effect = lower value 0.787 | locus YHR200W, strain rpn10, stronger effect = lower value 0.876 | locus YIL066C, strain RNR3, stronger effect = lower value 0.756 | locus YIR030C, strain dcg1, stronger effect = lower value 0.903 | locus YJL092W, strain hpr5, stronger effect = lower value 0.904 | locus YJL095W, strain BCK1 (second series), stronger effect = lower value 0.894 | locus YJL115W, strain asf1, stronger effect = lower value 0.88 | locus YJL129C, strain trk1, stronger effect = lower value 0.76 | locus YJL164C, strain tpk1, stronger effect = lower value 0.809 | locus YJL166W, strain qcr8, stronger effect = lower value 0.654 | locus YJL187C, strain SWE1, stronger effect = lower value 0.903
0.753 (active) and 1.01 (inactive): locus YJL095W, strain BCK1, stronger effect = lower value
inactive: locus YAL013W, strain DEP1, stronger effect = lower value 0.933 | locus YBR021W, strain FUR4, stronger effect = lower value 1.05 | locus YBR229C, strain ROT2, stronger effect = lower value 0.943 | locus YCL029C, strain bik1, stronger effect = lower value 0.949 | locus YDL005C, strain med2, stronger effect = lower value 0.937 | locus YDL035C, strain GPR1, stronger effect = lower value 0.895 | locus YDL185W, strain tfp1, stronger effect = lower value 0.94 | locus YDR101C, strain arx1, stronger effect = lower value 0.945 | locus YDR150W, strain NUM1, stronger effect = lower value 0.925 | locus YER111C, strain swi4, stronger effect = lower value 0.911 | locus YER167W, strain BCK2, stronger effect = lower value 0.906 | locus YGL078C, strain dbp3, stronger effect = lower value 0.981 | locus YGR252W, strain gcn5, stronger effect = lower value 0.864 | locus YHR030C, strain SLT2, stronger effect = lower value 0.927 and 1.01 | locus YHR079C, strain IRE1 (second series), stronger effect = lower value 0.936 | locus YHR079C, strain IRE1, stronger effect = lower value 0.986 | locus YHR094C, strain hxt1, stronger effect = lower value 0.942 | locus YIL073C, strain SPO22, stronger effect = lower value 0.717 | locus YIL125W, strain kgd1, stronger effect = lower value 0.953 | locus YJL134W, strain LCB3, stronger effect = lower value 0.934 | locus YJL154C, strain vps35, stronger effect = lower value 0.921 | locus YJL168C, strain set2, stronger effect = lower value 0.951 | locus YJL187C, strain SWE1 (second series), stronger effect = lower value 0.875
